Screens deposited in PubChem BioAssay by National Center for Advancing Translational Sciences (NCATS).
Rows were chosen to be rich in hits. Some 12% of all compounds tested hit in one or more screens of this group.
MARV entry inh: qHTS for inhibitors of binding or entry into cells for Marburg Virus; Marburg virus pseudotyped entry inhibition, cell reporter; Potency, µM (highest dose often 37.8 µM), actives largely listed as inhibitors; hit rate 1.8% among 300,000; calls by dose curve; tested in HEK293 cells
LASV entry inh: qHTS for Inhibitors of binding or entry into cells for Lassa Virus; Lassa virus pseudotype entry inhibition, cell reporter; Potency, µM (titrated, usually from 37.9 µM), hits mostly inhibitors; hit rate 1.2% among 300,000; calls by dose curve; tested in HEK293 cells; note: nearly all actives have a fitted effect of over 50% in size
Cycloheximide cs: Cycloheximide Counterscreen for Small Molecule Inhibitors of Shiga Toxin; cell reporter, cycloheximide protein synthesis inhibition counterscreen; max response, %; hit rate 12% among 300,000; in the data active = max response mostly above about 13%, no sharp cut-off; inactive = mostly below about 14%; note: read at 38.3 µM for the half of the compounds with a filed dose
Shiga inhibitor: A qHTS for Small Molecule Inhibitors of Shiga Toxin; Vero cells, Shiga toxin protein synthesis inhibition reporter; inhibition, % at 38.7 µM; hit rate 9.2% among 290,000; AID 2315, 2010; in the data active = inhibition mostly above about 28%, no sharp cut-off; inactive = mostly below about 43%
Numbers stand for hits; n = inactive; u = inconclusive; x = no result given.

SMILES	MARV entry inh	LASV entry inh	Cycloheximide cs	Shiga inhibitor
CCc1ccccc1NC(=O)COC(=O)c1cccs1	n	n	n	n
O=C1/C(=C/Nc2cccc([N+](=O)[O-])c2)CCc2ccccc21	u	u	81.3	n
Cc1[nH]n(C(N)=S)c(=O)c1N=Nc1cccc([N+](=O)[O-])c1C	x	x	56.9	51.2
CC(=O)N/N=C/c1c(C)[nH]n(-c2ccccc2)c1=O	n	n	n	n
C=C1C(=O)OC(CCCCCCCC)C1C(=O)O (stereo not given)	x	x	n	n
COc1cccc(C(=O)CSc2nnnn2C2CCCCC2)c1	n	u	27.8	58.7
COC(=O)c1cc(-c2c(C)oc3cc(OC)ccc3c2=O)c(C)o1	n	u	n	n
CCC(=O)Nc1nnc(SCC(=O)Nc2ccc3c(c2)OCCO3)s1	n	n	n	n
Cc1ccc(NC(=O)CNC(=O)c2cccs2)nc1	n	n	x	x
Cc1ccc(NC(=O)NCc2cccnc2)cc1Cl	x	x	32	39
COc1ccc(-c2cccc(C(=O)N3CCOCC3)c2)cc1	u	n	29.8	56.7
CCCCN(C)CCNC(=O)C(NC(=O)C1CCC(C)CC1)C(C)C (stereo not given)	n	n	n	n
O=C(/C=C/c1ccc([N+](=O)[O-])cc1)OCC(=O)N1CCCC1	u	n	x	x
COC(=O)c1ccc(COC(=O)c2nn(C)c(=O)c3ccccc23)cc1	n	n	22.7	n
N/C(=N\OC(=O)c1ccc2c(c1)OCO2)c1cccnc1	u	u	20.6	58.3
COC(c1ccccc1)c1nnc(CCC(=O)NCCC(C)C)o1 (stereo not given)	n	n	n	n
CCCC(=O)Nc1sc2c(c1C#N)CCCCC2	n	u	37	47
CC(=O)c1cccc(NC(=S)N2CCc3ccccc32)c1	x	x	63	157
Nc1cccn2c(-c3ccc(Cl)cc3)cnc12	u	u	47	197
c1ccc(CCc2nc3ccccc3[nH]2)cc1	x	x	41	78
NC(=O)c1sc2nc(-c3ccccc3)c3c(c2c1N)CCCC3	x	x	n	n
Cc1c(C(=O)N2CCN(CCc3ccccc3)CC2)oc2ccccc12	n	n	n	n
c1cc2c(cc1Nc1nc(-c3ccc4c(c3)OCO4)cs1)OCCO2	n	u	63.5	77.5
CC(Oc1ccccc1)C(=O)Nc1ccc(F)c(S(=O)(=O)N2CCOCC2)c1 (stereo not given)	n	n	x	x
O=C(/C=C/Nc1ccc(S(=O)(=O)Nc2ncccn2)cc1)c1ccc(Cl)c(Cl)c1	n	n	n	n
SMILES	MARV entry inh	LASV entry inh	Cycloheximide cs	Shiga inhibitor
CCN(CC)CCN1C(=O)C(O)=C(C(=O)c2ccco2)[C@@H]1c1ccccn1	n	x	x	x
CSc1nnc(-c2ccc(Cl)cc2Cl)o1	n	n	52.1	n
O=C(Nc1ccc(O)cc1)c1c(O)c2c([nH]c1=O)CCCC2	n	u	44	146
S=C(NCc1ccco1)Nc1cc(-c2ccccc2)[nH]n1	n	n	28	98
O=C(NC(=S)NC1CCS(=O)(=O)C1)c1ccccc1Br (stereo not given)	n	n	n	n
CCOCC(=O)Nc1c(C(=O)Nc2ccccc2OC)oc2ccccc12	u	n	n	n
Brc1ccc(-c2ccc(/C=N/Nc3nc4ccccc4[nH]3)o2)cc1	x	x	49	78
CCCS(=O)(=O)c1c(S(=O)(=O)CCC)c2ccc(C(N)=O)cn2c1C(=O)c1ccc(OC)cc1	n	u	n	n
COc1ccc(C(=O)Nc2ccc3c(c2)C(=O)N(C)C3=O)cc1OC	u	n	17	32
Cc1ccc(CN(Cc2cccn2-c2nnc(N3CCCC3=O)s2)C(=O)Nc2cc(C)cc(C)c2)cc1	n	x	x	x
CCOC(=O)C1CCCN(C(=S)Nc2cc(C)cc(C)c2)C1 (stereo not given)	u	n	n	n
CC(NC(=O)c1ccccc1)C(=O)N/N=C/c1cccc([N+](=O)[O-])c1 (stereo not given)	u	n	17.4	n
Cc1ccc(C(C(=O)NC2CCCCC2)N(C)Cc2ccccc2)cc1 (stereo not given)	n	n	x	x
CCOC(=O)c1ccc2ncc(-c3ccccc3)nc2c1	n	n	46	123
CCN(CC)c1ccc(/C=N/NC(=O)OC)c(O)c1	n	u	54.6	63.9
COc1ccc(CNC(=O)Cn2ncn3nc(-c4cccs4)cc3c2=O)cc1	n	n	x	x
O=C(O/N=C1\CCCc2ccccc21)c1cccs1	n	n	35.8	69.8
CCCSCCCNC(=O)c1ccc2c(c1)nc1n2CCCCC1	x	n	x	x
c1ccc(-c2nnc(CN3CCCc4ccccc43)o2)cc1	u	n	16.3	n
CCOC(=O)c1c(NC(=O)CSc2ncccn2)sc2c1CCN(Cc1ccccc1)C2	16.4µM	u	n	n
Cc1ccc(NC(=O)c2cccc(S(C)(=O)=O)c2)cc1	n	u	33	97
CCC(=O)N/C(N)=N/c1nc(C)c2cc(OC)ccc2n1	u	n	23.3	71.2
Cc1ccc(NC(=O)C2CCCN(c3ncccn3)C2)cc1C (stereo not given)	u	n	29	99
Cc1cc(=O)oc2ccc(OCC(=O)NCc3ccco3)cc12	n	n	n	n
Cc1ccc2c(c1)nnn2C1CCN(S(=O)(=O)c2ccc(C(=O)N3C(C)CCCC3C)cc2)CC1 (stereo not given)	7.9µM	u	n	n
SMILES	MARV entry inh	LASV entry inh	Cycloheximide cs	Shiga inhibitor
CCCOC(=O)c1ccc(Oc2cn[nH]c2-c2ccc(OCC)cc2O)cc1	u	7.94µM	n	n
Cc1nn(-c2ccccc2)c(Cl)c1/C=N/NC(=O)c1[nH]ncc1Br	x	x	28.7	44.9
c1ccc(-c2csc(Nc3ccc4c(c3)OCCO4)n2)cc1	u	10µM	54.1	97.2
COc1cccc(CNC(=O)CN2C(=O)N(c3cccc(Cl)c3)S(=O)(=O)c3ccccc32)c1OC	x	n	x	x
Cc1ccc(CNC(=O)c2ccc(N3CCCC3)c(NC(=O)Nc3ccc(C)cc3)c2)cc1	x	n	x	x
CCCN1CCN(C(=O)c2cc(COc3ccc(F)cc3F)on2)CC1	n	u	n	n
CCCC[C@@H]1CCCO[C@@](C(=O)NCCOC)(C(F)(F)F)C1	x	x	n	n
CC(=O)c1ccc(OCC(=O)NCCC2=CCCCC2)cc1	n	n	x	x
Cn1ccnc1SCc1ccc([N+](=O)[O-])cc1	n	n	n	n
O=S(=O)(c1ccc(Cl)cc1)c1snnc1-c1ccccc1	15.8µM	u	n	n
CCOc1ccc2nc(N3CCCCCC3)sc2c1	u	u	57.2	102.1
COc1ccc(NC(=O)[C@@H]2CCCN2C(=O)[C@@H]2Cc3ccccc3CN2C(=O)OC(C)(C)C)cc1	n	u	n	n
Cc1ccc2c(CC(=O)OCc3nc(N)nc(Nc4ccccc4C)n3)coc2c1	15µM	n	n	n
N#Cc1c(/N=C/C2C(=O)NC(=S)NC2=O)sc2c1CCCC2	n	n	n	n
O=S(=O)(Nc1cccnc1)c1cccs1	n	n	n	n
COc1ccccc1C(=O)Nc1ccnn1C1CCN(Cc2ncc[nH]2)CC1	x	x	n	n
Cc1cc(OCC(=O)NC2CCN(Cc3ccccc3)CC2)c2c(C)cc(=O)oc2c1	u	u	n	n
Cc1cc2oc(C(=O)N(Cc3ccc(N(C)C)cc3)Cc3ccco3)c(C)c2cc1Cl	n	n	x	x
CC(=O)Nc1nonc1NC(=O)CSc1nc2ccccc2o1	n	n	n	n
CC1(c2ccc(Cl)cc2)NC(=O)N(CC(=O)Nc2cccnc2Cl)C1=O (stereo not given)	n	n	x	x
